# Source: ChEMBL document CHEMBL3988442, “University of Dundee, Small-Polar-MMV Screening Library” (2021)
# For some assays here: Results with a measured potency or affinity are listed apart.
# Legend:
# Parameters in all cases: scale not given: direction of the effect not stated beside the values
# [1] = target: Protein translocase subunit SecA (Escherichia coli (strain K12)) (UniProt P10408); assay: Assay to Identify E. coli SecA ATPase Inhibitors; assay type: functional; details: 30 µM
# [2] = target: T1, Ubiquitin-activating enzyme e1, putative (Leishmania donovani (strain BPK282A1)) (UniProt E9BSI1); assay: Leishmania donovani Ubiquitin Activating Enzyme (LdE1); assay type: functional; details: 30 µM
# T1 sequence (whole entry): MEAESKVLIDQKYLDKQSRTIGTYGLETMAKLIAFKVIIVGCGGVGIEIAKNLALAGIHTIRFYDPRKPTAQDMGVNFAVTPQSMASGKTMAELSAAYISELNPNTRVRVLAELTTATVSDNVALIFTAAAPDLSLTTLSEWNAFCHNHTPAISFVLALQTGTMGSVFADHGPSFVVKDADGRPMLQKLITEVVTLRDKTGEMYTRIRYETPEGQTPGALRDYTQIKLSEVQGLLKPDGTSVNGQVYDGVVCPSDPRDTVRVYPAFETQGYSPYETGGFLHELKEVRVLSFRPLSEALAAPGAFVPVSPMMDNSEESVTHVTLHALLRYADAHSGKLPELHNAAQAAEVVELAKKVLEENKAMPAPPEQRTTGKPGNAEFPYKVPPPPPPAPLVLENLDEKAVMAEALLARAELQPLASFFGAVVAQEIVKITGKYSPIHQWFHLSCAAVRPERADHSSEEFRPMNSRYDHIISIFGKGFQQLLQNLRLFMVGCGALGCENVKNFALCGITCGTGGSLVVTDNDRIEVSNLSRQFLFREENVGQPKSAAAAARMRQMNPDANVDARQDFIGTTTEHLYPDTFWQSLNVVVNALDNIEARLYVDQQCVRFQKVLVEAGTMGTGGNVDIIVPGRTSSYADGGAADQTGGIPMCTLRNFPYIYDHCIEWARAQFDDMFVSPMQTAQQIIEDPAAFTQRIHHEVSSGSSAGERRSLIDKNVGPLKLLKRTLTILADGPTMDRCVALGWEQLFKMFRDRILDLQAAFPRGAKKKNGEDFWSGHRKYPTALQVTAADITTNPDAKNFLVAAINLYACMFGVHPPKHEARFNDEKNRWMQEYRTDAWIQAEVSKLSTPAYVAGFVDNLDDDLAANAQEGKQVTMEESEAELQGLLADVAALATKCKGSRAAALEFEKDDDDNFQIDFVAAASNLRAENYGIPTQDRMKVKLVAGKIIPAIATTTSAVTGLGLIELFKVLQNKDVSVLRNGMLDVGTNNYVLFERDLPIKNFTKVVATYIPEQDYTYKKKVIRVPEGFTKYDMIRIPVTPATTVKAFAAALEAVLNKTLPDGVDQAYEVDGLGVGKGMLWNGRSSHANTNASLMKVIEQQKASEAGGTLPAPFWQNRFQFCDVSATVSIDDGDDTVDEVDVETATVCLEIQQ
# [3] = target: AMP-activated protein kinase, AMPK (Homo sapiens) (UniProt P54646+O43741+P54619+Q9UGJ0+Q9Y478+Q13131+Q9UGI9); assay: AMP-dependent Kinase enzyme assay. An in vitro enzyme assay that detects ADP turnover that is directly proportional to AMPK activity. This uses naive AMPK that is activated during the assay with MK-8722; assay type: functional; details: 30 µM
# [4] = target: Sialic acid-binding Ig-like lectin 9 (Homo sapiens) (UniProt Q9Y336); assay: Hs-Siglec9 ALPHAscreen SOP 20170721; details: 10 µM
# [5] = tested on: Trypanosoma cruzi; assay: Trypanosoma cruzi phosphomannomutase and mannose-1-phosphate guanylyltransferase assay; assay type: functional; details: 10 µM
# [6] = target: T2, Arginase-2, mitochondrial (Homo sapiens) (UniProt P78540); assay: in vitro enzyme assay to detect the production of urea directly proportional to the activity of Arginase II; assay type: functional; details: 33.3 µM; further: in the data most compounds retested in dose-response had high values
# T2 sequence (whole entry): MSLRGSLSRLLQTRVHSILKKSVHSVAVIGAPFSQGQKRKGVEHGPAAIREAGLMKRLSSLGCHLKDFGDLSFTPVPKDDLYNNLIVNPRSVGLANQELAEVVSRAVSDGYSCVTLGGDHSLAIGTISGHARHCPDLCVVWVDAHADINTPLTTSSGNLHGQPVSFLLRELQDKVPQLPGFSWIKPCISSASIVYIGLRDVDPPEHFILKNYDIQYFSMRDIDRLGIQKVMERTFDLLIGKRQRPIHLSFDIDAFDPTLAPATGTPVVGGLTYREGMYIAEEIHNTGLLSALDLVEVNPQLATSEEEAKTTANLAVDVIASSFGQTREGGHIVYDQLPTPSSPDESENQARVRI
# [7] = target: T3, Proteasome subunit beta (Trypanosoma cruzi) (UniProt O96673); assay: Trypanosoma cruzi proteasome chymotrypsin-like activity (TcProtChymo) assay.; further: in the data most compounds retested in dose-response had high values; assay type: functional; details: 9.37 µM
# T3 sequence (whole entry): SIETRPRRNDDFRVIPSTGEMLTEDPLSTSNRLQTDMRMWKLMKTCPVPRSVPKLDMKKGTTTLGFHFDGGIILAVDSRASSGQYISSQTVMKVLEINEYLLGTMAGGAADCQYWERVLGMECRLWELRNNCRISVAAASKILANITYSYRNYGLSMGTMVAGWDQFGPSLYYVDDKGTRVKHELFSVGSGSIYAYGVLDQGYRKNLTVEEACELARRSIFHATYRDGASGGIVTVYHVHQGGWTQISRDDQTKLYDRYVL
# [8] = organism: Homo sapiens; assay: To identify inhibition of the IFN signalling (Jak-Stat) pathway via expression of an eGFP reporter gene under the control of an IFN-stimulated response element (ISRE) containing MxA promoter.; assay type: functional; details: 30 µM
# [9] = target: T4, Tyrosyl-tRNA synthetase, putative (Trypanosoma cruzi (strain CL Brener)) (UniProt Q4DSP6); assay: Trypanosoma cruzi tyrosyl tRNA synthetase (TcYRS) _High Tyrosine SOP; assay type: functional; details: 30 µM; further: in the data most compounds retested in dose-response had high values
# T4 sequence (whole entry): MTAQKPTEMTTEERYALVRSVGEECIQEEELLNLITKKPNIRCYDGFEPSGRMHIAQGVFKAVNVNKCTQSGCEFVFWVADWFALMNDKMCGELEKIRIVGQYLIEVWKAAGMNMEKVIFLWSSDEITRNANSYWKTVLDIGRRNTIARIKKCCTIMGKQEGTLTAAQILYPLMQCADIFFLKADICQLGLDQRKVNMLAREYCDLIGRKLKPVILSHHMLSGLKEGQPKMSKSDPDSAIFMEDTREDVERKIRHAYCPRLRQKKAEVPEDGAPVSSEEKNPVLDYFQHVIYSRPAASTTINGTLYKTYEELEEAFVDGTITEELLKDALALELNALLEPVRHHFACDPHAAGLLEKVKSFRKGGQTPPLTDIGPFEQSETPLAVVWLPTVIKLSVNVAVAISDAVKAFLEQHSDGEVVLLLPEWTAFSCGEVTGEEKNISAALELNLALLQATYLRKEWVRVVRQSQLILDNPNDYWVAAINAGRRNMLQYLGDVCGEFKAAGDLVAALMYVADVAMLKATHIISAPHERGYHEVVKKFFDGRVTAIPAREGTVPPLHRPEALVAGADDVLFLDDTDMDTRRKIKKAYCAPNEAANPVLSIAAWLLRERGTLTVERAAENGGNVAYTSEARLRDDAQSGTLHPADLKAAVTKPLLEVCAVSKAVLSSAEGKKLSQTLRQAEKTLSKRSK
# [10] = target: T4, Tyrosyl-tRNA synthetase, putative (Trypanosoma cruzi (strain CL Brener)); assay: Trypanosoma cruzi tyrosyl tRNA synthetase (TcYRS) SOP; assay type: functional; details: 30 µM
# [11] = target: Chromo domain-containing protein 1 (Saccharomyces cerevisiae (strain ATCC 204508 / S288c) (Baker's yeast)) (UniProt P32657); assay: ScCHD-1 Enzyme Inhibition Assay; assay type: functional; details: 30 µM; further: in the data most compounds retested in dose-response had high values
# Chain of Chromo domain-containing protein 1 (Saccharomyces cerevisiae (strain ATCC 204508 / S288c) (Baker's yeast)) (P32657 whole entry, the tested form may be a part): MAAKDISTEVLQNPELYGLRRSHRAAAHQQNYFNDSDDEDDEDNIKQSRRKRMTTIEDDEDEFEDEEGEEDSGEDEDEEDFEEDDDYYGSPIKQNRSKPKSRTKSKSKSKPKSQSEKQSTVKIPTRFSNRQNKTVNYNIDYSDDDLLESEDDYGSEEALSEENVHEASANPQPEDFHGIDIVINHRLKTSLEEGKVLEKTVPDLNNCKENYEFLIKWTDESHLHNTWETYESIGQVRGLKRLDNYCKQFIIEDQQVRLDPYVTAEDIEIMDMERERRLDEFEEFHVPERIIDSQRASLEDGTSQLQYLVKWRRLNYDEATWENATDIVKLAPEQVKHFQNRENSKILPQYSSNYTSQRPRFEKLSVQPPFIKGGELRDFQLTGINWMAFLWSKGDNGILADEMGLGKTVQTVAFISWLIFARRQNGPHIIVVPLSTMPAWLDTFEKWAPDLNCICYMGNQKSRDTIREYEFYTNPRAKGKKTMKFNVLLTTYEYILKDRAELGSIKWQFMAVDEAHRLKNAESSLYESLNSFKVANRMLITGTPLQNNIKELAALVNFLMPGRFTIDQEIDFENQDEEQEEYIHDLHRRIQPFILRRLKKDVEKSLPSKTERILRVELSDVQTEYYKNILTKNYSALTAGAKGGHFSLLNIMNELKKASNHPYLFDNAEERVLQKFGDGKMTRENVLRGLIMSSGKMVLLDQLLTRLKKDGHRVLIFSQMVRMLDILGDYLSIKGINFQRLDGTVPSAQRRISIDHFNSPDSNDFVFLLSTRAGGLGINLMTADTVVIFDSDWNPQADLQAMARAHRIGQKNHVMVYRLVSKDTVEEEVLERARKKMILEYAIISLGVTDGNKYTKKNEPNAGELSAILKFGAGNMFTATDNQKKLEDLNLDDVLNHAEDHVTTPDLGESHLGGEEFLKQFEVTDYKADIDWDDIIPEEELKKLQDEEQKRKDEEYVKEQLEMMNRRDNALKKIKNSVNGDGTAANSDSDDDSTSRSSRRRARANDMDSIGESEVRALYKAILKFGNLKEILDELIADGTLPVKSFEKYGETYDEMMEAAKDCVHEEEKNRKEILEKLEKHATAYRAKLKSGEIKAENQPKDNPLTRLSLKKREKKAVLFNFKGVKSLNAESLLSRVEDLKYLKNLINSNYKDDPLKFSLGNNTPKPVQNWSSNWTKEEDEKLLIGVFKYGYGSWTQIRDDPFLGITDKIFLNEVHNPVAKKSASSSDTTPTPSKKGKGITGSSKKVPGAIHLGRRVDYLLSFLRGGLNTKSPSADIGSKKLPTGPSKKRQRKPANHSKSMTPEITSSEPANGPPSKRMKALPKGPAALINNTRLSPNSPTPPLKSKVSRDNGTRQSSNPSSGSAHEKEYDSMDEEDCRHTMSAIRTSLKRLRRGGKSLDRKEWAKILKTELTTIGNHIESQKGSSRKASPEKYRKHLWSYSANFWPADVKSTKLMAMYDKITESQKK
# Chain of Sialic acid-binding Ig-like lectin 9 (Homo sapiens) (Q9Y336 whole entry): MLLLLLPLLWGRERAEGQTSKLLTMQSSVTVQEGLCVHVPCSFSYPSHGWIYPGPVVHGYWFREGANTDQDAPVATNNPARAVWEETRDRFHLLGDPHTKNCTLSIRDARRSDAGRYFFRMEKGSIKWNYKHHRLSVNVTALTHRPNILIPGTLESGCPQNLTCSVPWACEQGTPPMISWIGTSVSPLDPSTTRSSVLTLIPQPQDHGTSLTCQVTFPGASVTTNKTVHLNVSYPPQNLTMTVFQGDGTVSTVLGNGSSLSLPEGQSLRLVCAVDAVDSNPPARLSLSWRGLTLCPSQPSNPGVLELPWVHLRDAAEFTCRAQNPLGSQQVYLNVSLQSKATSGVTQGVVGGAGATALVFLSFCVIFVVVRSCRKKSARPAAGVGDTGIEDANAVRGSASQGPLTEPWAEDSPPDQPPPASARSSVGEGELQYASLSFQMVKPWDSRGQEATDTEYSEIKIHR
# Chain of Protein translocase subunit SecA (Escherichia coli (strain K12)) (P10408 whole entry): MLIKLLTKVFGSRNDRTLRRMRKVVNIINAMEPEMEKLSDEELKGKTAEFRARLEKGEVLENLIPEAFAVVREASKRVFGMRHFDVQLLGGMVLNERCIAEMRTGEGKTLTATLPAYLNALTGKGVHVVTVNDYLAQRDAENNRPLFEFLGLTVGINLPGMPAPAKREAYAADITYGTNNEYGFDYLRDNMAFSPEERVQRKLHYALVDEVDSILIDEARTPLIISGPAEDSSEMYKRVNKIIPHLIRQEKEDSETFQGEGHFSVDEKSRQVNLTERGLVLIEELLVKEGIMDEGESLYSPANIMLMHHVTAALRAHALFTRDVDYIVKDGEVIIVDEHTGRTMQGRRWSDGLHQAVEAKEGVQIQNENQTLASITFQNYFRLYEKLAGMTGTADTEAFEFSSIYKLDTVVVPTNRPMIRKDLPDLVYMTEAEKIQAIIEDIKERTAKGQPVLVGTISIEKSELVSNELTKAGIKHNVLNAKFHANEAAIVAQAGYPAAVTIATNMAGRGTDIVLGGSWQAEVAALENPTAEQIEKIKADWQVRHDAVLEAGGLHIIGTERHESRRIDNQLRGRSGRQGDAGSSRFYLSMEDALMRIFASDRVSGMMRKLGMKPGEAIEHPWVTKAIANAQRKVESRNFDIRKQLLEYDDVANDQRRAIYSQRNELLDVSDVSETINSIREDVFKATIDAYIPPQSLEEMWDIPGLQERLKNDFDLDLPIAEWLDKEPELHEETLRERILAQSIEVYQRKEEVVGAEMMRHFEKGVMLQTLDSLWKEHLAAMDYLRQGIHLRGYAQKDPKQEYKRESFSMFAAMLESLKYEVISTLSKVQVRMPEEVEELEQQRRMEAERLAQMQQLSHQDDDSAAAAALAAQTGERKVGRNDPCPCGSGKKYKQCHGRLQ
Structure (SMILES),Percent Effect [1] [%],Percent Effect [2] [%],Percent Effect [3] [%],Percent Effect [4] [%],Percent Effect [5] [%],Percent Effect [6] [%],Percent Effect [7] [%],Percent Effect [8] [%],Percent Effect [9] [%],Percent Effect [10] [%],Percent Effect [11] [%]
CCOc1ccc(S(=O)(=O)NCc2cccnc2N(C)C)cc1,-2.65,27.9,-9.37,-4.06,7.08,-5.7,7.29,58.7,7.39,26.6,-5.96
CN1Cc2c(C(=O)Nc3cccnc3)ncn2-c2ccccc2S1(=O)=O,-1.38,-5.48,-2.46,4.18,0,-4.39,7.79,-3.68,0,6.17,0.964
Cc1nn(C)cc1CNC(=O)c1cn(CCC2CCCCN2)nn1 (stereo unspecified),-3.59,2.67,-4.65,9.99,9.64,-1.04,20.9,-18.7,6.01,16.1,-3.7
Cc1nc(CN2CCCN(C(=O)C3(C#N)CCCCC3)CC2)cs1,-5.19,5.06,-4.31,9.63,-1.79,0,7.12,13.8,6.4,13.9,-3.28
Cc1oc(C(=O)O)cc1S(=O)(=O)Nc1c(F)cccc1-n1cccn1,-5.09,0,-0.737,4.46,7.5,0,11,7.88,2.73,6.17,-3.81
CN(C)S(=O)(=O)N1CCC(Oc2ccc(C#N)cn2)CC1,-4.11,5.2,0.734,0.477,3.25,-0.645,17.2,28,5.29,8.97,-8.98
Cc1nc(CN2CCn3cc(CNC(=O)C4CCC4)nc3C2)cs1,-1.94,13.3,-0.557,6.49,4.63,-45.3,24.1,-2.13,9.38,27.5,-8.63
CN1CCN(C(=O)[C@@H]2CCO[C@@H]3CCN(c4ncccn4)C[C@@H]32)CC1,-0.254,13.3,0.0211,0.601,2.7,-48.9,8.21,-18.8,7.29,17.5,-7.16
CN(CC1CCCO1)C1CCN(CCc2ccccn2)CC1 (stereo unspecified),-1.45,0,-5.1,7.51,-1.95,0.924,-0.898,7.31,3.96,1.22,8.88
Cc1ccc(S(=O)(=O)NC(=O)c2c(C)noc2C(C)C)cc1C,-2.23,10.5,-4.09,2.28,1.07,-3.55,10.6,-1.83,3.19,10.4,-1.79
COc1ccc(C2=CCN(C(=O)CN(C)CC(C)C#N)CC2)cc1 (stereo unspecified),-8.6,-12.7,-4.45,7.49,10.5,-6.84,0.901,10.5,7.39,13.9,-8.15
O=C1NCCN1C1CCCN(Cc2coc(-c3ccc(F)cc3)n2)C1 (stereo unspecified),-10.2,-8.11,-13.5,25.4,10.9,-1.29,0.898,57.5,5.94,15.8,-6.73
Cc1ncc2c(n1)CCN(C(=O)Cc1c(C)noc1C)C2,-8.55,13.2,-4.54,7.88,9.62,-1.44,8.21,-0.465,9.36,18.5,-7.72
Cc1nc(-c2ccc(Cl)s2)sc1C(=O)NCCS(N)(=O)=O,-5.36,10.8,20,14.1,-1.95,2.4,9.34,6.3,5.94,13.4,0.478
CN1CCN(Cc2cn3c(n2)CN(Cc2cccnc2)CC3)CC1,5.16,16.2,12.3,-13.1,-7.14,2.23,5.72,16.3,1.08,10.3,-4.09
CC(C)N(C)Cc1cn2c(n1)CN(Cc1ccsc1)CC2,5.48,11,1.28,6.24,-5.56,-3.19,9.33,18.4,7.29,8.64,2.73
